The list is not random: actives were taken first. Their share in the collection is about 10%.
PNC assembly inh: perinucleolar compartment assembly inhibition | activity change (PNC), negative = inhibition, % at 10 µM | AID 2417 | PC3M PTB-GFP, PNC prevalence imaging, 16 h; hits give low values | 140,000 tested, 3.1% active;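 active means readout at or below -70, meaning at least 70% loss of cells showing the perinucleolar compartment, a nuclear body marking cancer cells; inconclusive means readout between -30 and a set limit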
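Read-out is percentage of cells bearing a perinucleolar compartment, from automated 20x imaging of fixed, Hoechst-stained PC3M PTB-GFP cells. Cells were seeded 4 h, then exposed 16 h to compound (23 nl of library stock) in duplicate plates.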
ALDH1A1 block: inhibitors of human aldehyde dehydrogenase 1A1; Potency, µM (top dose mostly 75.3 µM), actives largely listed as inhibitors; P00352; Purified ALDH1A1, NADH fluorescence, propionaldehyde substrate; 220,000 tested, 7.3% active
HPGD block: inhibitors of human 15-hydroxyprostaglandin dehydrogenase (HPGD); P15428; 150,000 tested, 4.3% active; Potency, µM, actives largely listed as inhibitors; purified HPGD, NADH fluorescence kinetic, PGE2 substrate
Target sequence (P15428 whole entry, looked up): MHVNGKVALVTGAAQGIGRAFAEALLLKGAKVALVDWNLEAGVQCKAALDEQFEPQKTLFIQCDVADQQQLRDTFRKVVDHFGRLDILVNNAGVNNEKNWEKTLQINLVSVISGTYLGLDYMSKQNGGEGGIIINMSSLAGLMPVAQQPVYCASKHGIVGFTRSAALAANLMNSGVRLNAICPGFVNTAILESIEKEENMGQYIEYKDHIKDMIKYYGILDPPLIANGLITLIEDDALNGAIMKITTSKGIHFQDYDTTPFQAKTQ
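20 nM HPGD preincubated 15 min at room temperature with compound in 50 mM Tris-HCl pH 8, 0.01% Tween 20. Started with 1 mM NAD+ and 30 uM prostaglandin E2; NADH fluorescence (360/450 nm) read 5 times over 30-s intervals, last minus first.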
LMNA splice mod: changes lamin A minigene splicing in HeLa cells; HeLa LMNA splicing GFP/RFP minigene ratio, 48 h; Potency, µM (doses to about 46.1 µM), most hits filed as inhibitors; 200,000 tested, 0.01% active; active means well fitted inhibition curve with a large enough effect in the signal ratio, with a control signal flat, not every such curve was filed as active; inconclusive means small, poorly fitted or top-dose-only effect, or effect the other way, or a change in a side signal; the % refers to the signal ratio
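Read-out is the ratio of GFP to DsRed2 object intensity, acquired by 488 nm laser-scanning cytometry on HeLa lamin A-EGFP minigene reporter cells. Compound incubation 48 hrs at 37 °C in Opti-MEM with 2% FBS; DMSO 0.5% final.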
12-hLO inh: inhibitors of human 12-lipoxygenase (ALOX12); P18054; purified 12-hLO, xylenol orange hydroperoxide absorbance; Potency, µM (doses to about 57.1 µM), most hits filed as inhibitors; 150,000 tested, 0.12% active; AID 1452; active means well fitted inhibition curve with a large enough effect; inconclusive means small, poorly fitted or top-dose-only effect; further: nearly all actives have a fitted effect of over 55% in size
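Xylenol orange chromogenic assay: hydroperoxide from 12hLO oxidises Fe(II), giving red-shifted Fe(III)-XO absorbance. Conditions: 150 nM enzyme, 40 uM arachidonic acid, 25 mM Hepes pH 7.0, 0.01% Triton X-100, 30 min, room temperature.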
Large screens that a line does not name were inactive; ! = not active in a repeat. Unless noted, the call rests on the fitted dose curve; in most records, active means well fitted inhibition curve with a large enough effect (not every such curve was filed as active); inconclusive means small, poorly fitted or top-dose-only effect, or another doubt; inactive means no such curve, though single readings can be large or run the other way.

CNC(=O)CSc1cn(CC(=O)N(C(C)C)C(C)C)c2ccccc12	none (no result: PNC assembly inh, HPGD block, 12-hLO inh)
CCOC(=O)c1c(C)nc2c(C#N)cnn2c1C	ALDH1A1 block inconclusive, HPGD block inconclusive
Fc1cccc(F)c1/C=N/N1CCOCC1	none (no result: PNC assembly inh, HPGD block, 12-hLO inh)
O=C(CSc1nnc(-c2ccncc2)n1-c1ccc(F)cc1)NC(=O)NCc1ccco1	ALDH1A1 block 25µM
CCCn1c(SCC(=O)N2c3ccccc3CC2C)nnc1-c1ccco1 (stereo unspecified)	PNC assembly inh -100
Cc1ccc(NC(=O)c2cc3cccc([N+](=O)[O-])c3[nH]2)cc1	none (no result: PNC assembly inh, HPGD block, LMNA splice mod, 12-hLO inh)
CC(=O)N1[C@H](Cc2ccccc2)C=C[C@]1(C)C(=O)NCc1ccc(C)o1	HPGD block 22µM!, LMNA splice mod inconclusive
CC(C)c1ccccc1-n1cc[nH]c1=S	ALDH1A1 block 10µM (no result: PNC assembly inh, HPGD block, 12-hLO inh)
CCN(CC)c1ccc(NC(=O)c2cnc3c(-c4ccccc4)c(C)nn3c2C)c(C)c1	none (no result: PNC assembly inh, ALDH1A1 block, HPGD block, 12-hLO inh)
O=C(NC(=S)NNC(=O)c1ccccc1[N+](=O)[O-])c1ccccc1	ALDH1A1 block 10µM, HPGD block 31.6µM
CC(C)(Oc1ccc([C@@H]2CC2(Cl)Cl)cc1)C(=O)O	LMNA splice mod inconclusive (no result: PNC assembly inh)
Cc1nc(-c2cccc(NC(=O)Nc3ccc([N+](=O)[O-])cc3)c2)no1	none (no result: PNC assembly inh, ALDH1A1 block, HPGD block, 12-hLO inh)
CC(=O)N1CC[n+]2c(-c3ccc(Cl)cc3)csc21	ALDH1A1 block inconclusive, HPGD block 17.8µM, 12-hLO inh inconclusive
CC(C)(C)c1ccc(S(=O)(=O)CC(O)CSc2nc3c(cc2C#N)CCCC3)cc1 (stereo unspecified)	ALDH1A1 block 2µM, HPGD block inconclusive
COc1cccc(C(=O)N2c3ccccc3Sc3ccccc32)c1	PNC assembly inh inconclusive, HPGD block 14.1µM
CN(C)S(=O)(=O)c1cc(NC(=O)COC(=O)CCSc2ccc(Cl)cc2)ccc1Cl	PNC assembly inh -87.9, ALDH1A1 block inconclusive
Cc1ccc(S(=O)(=O)NC2=C(N3CCN(c4ccccc4F)CC3)C(=O)c3ccccc3C2=O)cc1	ALDH1A1 block inconclusive
CCCCCCCC[n+]1cccc(C(=O)N(CC)CC)c1	PNC assembly inh -124, LMNA splice mod inconclusive
O=C(NCc1cccnc1)C1c2ccccc2C(=O)N1C1CCCC1 (stereo unspecified)	PNC assembly inh -108.4
CCCc1nc(SCc2ccccc2Cl)n[nH]1	HPGD block 13µM
COc1cccc(N2CCN(C(=O)c3cc4cc5cc(C)ccc5nc4s3)CC2)c1	none (no result: PNC assembly inh, ALDH1A1 block, HPGD block, 12-hLO inh)
CN1c2ccccc2-c2nc(SCC(=O)Nc3ccccc3)ncc2S1(=O)=O	none (no result: PNC assembly inh, ALDH1A1 block, HPGD block, 12-hLO inh)
COc1ccc2c(c1)C1=C(CC2)C(c2ccc(C)cc2)NC(=S)N1 (stereo unspecified)	ALDH1A1 block 0.4µM (no result: PNC assembly inh, HPGD block, LMNA splice mod, 12-hLO inh)
O=C1CC(c2cccc(O)c2)c2c(nc(SCc3ccccc3F)[nH]c2=O)N1 (stereo unspecified)	none (no result: PNC assembly inh, ALDH1A1 block, HPGD block, 12-hLO inh)
O=C(NC1CCCCCC1)C(=S)N1CCOCC1	ALDH1A1 block 10µM (no result: PNC assembly inh, HPGD block, 12-hLO inh)
COc1ccc(S(=O)(=O)NCC(c2cccnc2)N2CCN(c3ccccc3)CC2)cc1C (stereo unspecified)	ALDH1A1 block 13µM
CC(=O)c1sc(Nc2nc(C)cc(C)n2)nc1C	ALDH1A1 block 0.891µM, HPGD block 14.1µM
CSC(=S)N(C)C1CCS(=O)(=O)C1 (stereo unspecified)	PNC assembly inh inconclusive
O=C(c1cnccn1)N1CCc2ccccc2C1	none (no result: PNC assembly inh, HPGD block, 12-hLO inh)
CCS(=O)(=O)n1nc(-c2ccco2)nc1SC	ALDH1A1 block 22.4µM, HPGD block 8.91µM
COc1cccc(C(=O)NC2CCN(C(=O)N3c4ccccc4Sc4ccccc43)CC2)c1	LMNA splice mod inconclusive
COC(=O)CSC1=C(C#N)C(c2ccc(C(C)C)cc2)CC(=O)N1 (stereo unspecified)	ALDH1A1 block inconclusive
CCc1ccc(C(=O)NCC2COc3ccccc3O2)o1 (stereo unspecified)	HPGD block 18µM
Cc1cc(C)nc(N2CCCC(C(=O)Nc3nnc(C(C)C)s3)C2)n1 (stereo unspecified)	PNC assembly inh -100
CCOC(=O)c1c(NC(=O)CSC(=S)N(C)C)sc(C)c1C	ALDH1A1 block 25.1µM, LMNA splice mod inconclusive
O=C(CSc1nc2[nH]ncc2c(=O)[nH]1)N1CCCCC1	PNC assembly inh inconclusive, ALDH1A1 block 20µM
CC(C)NC(=O)CCCN1C(=O)CCn2nc(-c3cccn3C)cc21	none (no result: PNC assembly inh, ALDH1A1 block, HPGD block, 12-hLO inh)
